Test results from PubChem BioAssay (NCI).
About 79,000 compounds went through this panel and 15% of them were active in at least one assay; those are over-represented in the sample as a whole. A number with no mark means an inactive call. Active and inactive are the calls of the source. Rule as the data show it: active = growth inhibition above about 70%; inactive = the rest.

How the values were obtained:
[1] = NCI Yeast Anticancer Drug Screen. Data for the rad50 strain (AID 155);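 also: 0% = growth of vehicle-only cultures of the same strain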; settings: S. cerevisiae rad50 strain growth inhibition, stronger effect = higher value
Procedure, shortened: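 Cells are treated with compound, grown, and their growth is then scored against vehicle-only cultures of the same repair-deficient yeast strain.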

[2] = NCI Yeast Anticancer Drug Screen. Data for the mec2-1 strain (AID 157); settings: S. cerevisiae mec2-1 strain, stronger effect = higher value
Procedure, shortened: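 Using mec2-1 yeast: add compound, measure growth, express inhibition versus vehicle-treated cultures.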

[3] = NCI Yeast Anticancer Drug Screen. Data for the sgs1 mgt1 strain (AID 161);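 also: 0% = growth of cultures given vehicle only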; settings: S. cerevisiae sgs1 mgt1 strain, stronger effect = higher value
Procedure, shortened: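 This yeast growth screen uses a strain with defined DNA-repair lesions; compound-treated growth is compared with vehicle-treated growth.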

[4] = NCI Yeast Anticancer Drug Screen. Data for the cln2 rad14 strain (AID 165);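 also: 0% = growth equal to vehicle treated cultures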; settings: S. cerevisiae cln2 rad14 strain, stronger effect = higher value
Procedure, shortened: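 Yeast strain cln2 rad14, bearing defects in cell cycle control and DNA repair, serves as the test system; values reflect growth inhibition compared with vehicle.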

[5] = NCI Yeast Anticancer Drug Screen. Data for the bub3 strain (AID 167); settings: S. cerevisiae bub3 mutant strain, stronger effect = higher value
Procedure, shortened: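 Part of a panel of yeast mutants defective in DNA damage repair or cell cycle regulation. Each strain is grown with compound, and inhibition is calculated relative to solvent-treated cultures.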

[6] = NCI Yeast Anticancer Drug Screen. Data for the mlh1 rad18 strain (AID 175); settings: S. cerevisiae mlh1 rad18 strain growth inhibition, stronger effect = higher value
Procedure, shortened: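 Steps: expose repair-defective yeast to compound; measure growth; express inhibition against vehicle-treated controls.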

[7] = at 5.0 µM (retest, dose inferred, filed as 0.5)
[8] = at 50.0 µM (retest, dose inferred, filed as 5.0)

| Structure (SMILES) | growth inhibition [1, 7] | growth inhibition [1, 8] | growth inhibition ([1]; at 50.0 µM) | growth inhibition [2, 7] | growth inhibition [2, 8] | growth inhibition ([2]; at 50.0 µM) | growth inhibition [3, 7] | growth inhibition [3, 8] | growth inhibition ([3]; at 50.0 µM) | growth inhibition [4, 7] | growth inhibition [4, 8] | growth inhibition ([4]; at 50.0 µM) | growth inhibition [5, 7] | growth inhibition [5, 8] | growth inhibition ([5]; at 50.0 µM) | growth inhibition [6, 7] | growth inhibition [6, 8] | growth inhibition ([6]; at 50.0 µM) |
| --- | --- | --- | --- | --- | --- | --- | --- | --- | --- | --- | --- | --- | --- | --- | --- | --- | --- | --- |
| N#CC(C#N)=Cc1ccc(Cl)o1 | 2% | 54% | 59.6% | 4% | 47% | 50% | 2% | 24% | 61.8% | -6% | 26% | 42.4% | -2% | 35% | 45% | 1% | 29% | 82.8% (active) |
| CCCC(=O)O.CCCC(=O)O.CCCC(=O)O.CCCC(=O)O.[Rh].[Rh] | 25% | 44% | 22% | 34% | 61% | 48.5% | 28% | 59% | 30.1% | 42% | 69% | 43.5% | 37% | 64% | 33.7% | 29% | 52% | 24.1% |
| CN(C)c1ccc(C(c2c(O)c3ccccc3oc2=O)c2c(O)c3ccccc3oc2=O)cc1 | 0% | 40% | 59.2% | -8% | 26% | 65.6% | 4% | 42% | 60% | -5% | 13% | 18.5% | -3% | 16% | 34.3% | -3% | 13% | 51% |
| CC12OOC(c3ccccc31)c1c2ccc2ccccc12 (centres undefined) | 62% | 98% (active) | 86% (active) | 94% (active) | 99% (active) | 93.5% (active) | 92% (active) | 99% (active) | 90% (active) | 71% (active) | 99% (active) | 88.5% (active) | 97% (active) | 97% (active) | 90.5% (active) | 90% (active) | 97% (active) | 90.2% (active) |
| CN(C)c1ccc(N=Nc2cccc(C(=O)[O-])c2)cc1.CN(C)c1ccc(N=Nc2cccc(C(=O)[O-])c2)cc1.NC1CCCCC1N.O=[N+]([O-])O.[Pt+4] | 1% | 98% (active) | 91% (active) | 21% | 98% (active) | 91.7% (active) | 23% | 99% (active) | 93.2% (active) | 28% | 97% (active) | 44.1% | 45% | 98% (active) | 81.5% (active) | 41% | 97% (active) | 92% (active) |
| O=[N+]([O-])O.c1ccc([As+](c2ccccc2)(c2ccccc2)c2ccccc2)cc1 | 26% | 96% (active) | 97% (active) | 43% | 99% (active) | 97.9% (active) | 21% | 98% (active) | 97% (active) | 7% | 92% (active) | 97.6% (active) | 16% | 97% (active) | 97% (active) | 24% | 96% (active) | 95.8% (active) |
| O=[N+]([O-])c1ccc([N+](=O)[O-])c2ccccc12 | 37% | 99% (active) | 86.5% (active) | 47% | 99% (active) | 61.7% | 61% | 97% (active) | 91.1% (active) | 82% (active) | 97% (active) | 67.9% | 45% | 95% (active) | 85.7% (active) | 31% | 99% (active) | 22.8% |
| [Au+].[Au+].[Au+].[c-]1nccn1Cc1ccccc1.[c-]1nccn1Cc1ccccc1.[c-]1nccn1Cc1ccccc1 | 13% | 97% (active) | 76.6% (active) | 11% | 98% (active) | 88.2% (active) | 29% | 97% (active) | 88.9% (active) | 12% | 97% (active) | 88.8% (active) | 18% | 98% (active) | 84.3% (active) | 57% | 96% (active) | 90.9% (active) |
| CC(=O)[O][Hg][c]1c(C)c(C)cc(C)c1C | 99% (active) | 96% (active) | 90.1% (active) | 100% (active) | 98% (active) | 91.2% (active) | 99% (active) | 98% (active) | 87.7% (active) | 99% (active) | 98% (active) | 85.7% (active) | 99% (active) | 97% (active) | 84.2% (active) | 99% (active) | 96% (active) | 76.2% (active) |
| CC1=C[C@H]2O[C@H]3C[C@H]4OC(=O)/C=C\C=C\C(=O)OCC[C@@H](C)[C@H](O)C(=O)OC[C@@]2(CC1)[C@@]4(C)[C@]31CO1 | 99% (active) | 99% (active) | 92% (active) | 100% (active) | 99% (active) | 92.9% (active) | 100% (active) | 99% (active) | 92.8% (active) | 98% (active) | 98% (active) | 90.3% (active) | 100% (active) | 98% (active) | 92% (active) | 98% (active) | 98% (active) | 92% (active) |
| C[CH2][Hg] | 98% (active) | 99% (active) | 99.1% (active) | 100% (active) | 99% (active) | 99.5% (active) | 99% (active) | 99% (active) | 57.1% | 99% (active) | 100% (active) | 59.3% | 99% (active) | 99% (active) | 99.2% (active) | 94% (active) | 99% (active) | 52.2% |
| CC(=O)OCC1(N2CCCC2)CCCCC1 | -3% | 2% | 5.05% | 2% | -3% | 5.35% | -3% | 16% | 43.4% | -5% | -17% | 0.45% | -10% | -10% | 23.6% | -16% | -6% | -16.6% |
| S=C=NC/C(Cl)=C/Cl | 43% | 48% | 71.9% (active) | 49% | 45% | 53.5% | 14% | 89% (active) | 72.5% (active) | 56% | 71% (active) | 56.9% | 35% | 91% (active) | 69.2% | 38% | 46% | 70.5% (active) |
| CC1=CC2CC(C)=C(CC[C@]3(C)CC[C@H]([C@@H](C)C(=O)O)OO3)C(C)(C)C2CC1 (some centres undefined) | 41% | 98% (active) | 91.7% (active) | 59% | 99% (active) | 93.8% (active) | 69% | 99% (active) | 93% (active) | 41% | 98% (active) | 91.2% (active) | 52% | 98% (active) | 92.2% (active) | 60% | 98% (active) | 91.4% (active) |
| CCCC[As](CCCC)SC1CCC2(C)C(=CCC3C4CCC(=O)C4(C)CCC32)C1 (centres undefined) | 16% | 92% (active) | 95.7% (active) | 6% | 87% (active) | 83.6% (active) | 21% | 76% (active) | 97% (active) | 5% | 64% | 82.3% (active) | 3% | 87% (active) | 84% (active) | 13% | 88% (active) | 98.8% (active) |
| O=[As]c1ccc(O)c(O)c1 (centres undefined) | 11% | 99% (active) | 97% (active) | -4% | 100% (active) | 99.4% (active) | -4% | 99% (active) | 99.5% (active) | -9% | 99% (active) | 98.8% (active) | 22% | 99% (active) | 99.2% (active) | 6% | 99% (active) | 99.3% (active) |
| CCN(CC)CC(=O)c1cc2ccccc2c2ccccc12 | 36% | 97% (active) | 99.3% (active) | 14% | 93% (active) | 92.2% (active) | 47% | 97% (active) | 99.4% (active) | 2% | 82% (active) | 31.1% | 11% | 98% (active) | 99.1% (active) | 36% | 98% (active) | 99% (active) |
| Nc1ccc([As]=[As]c2ccc(N)cc2)cc1 (centres undefined) | -14% | 71% (active) | 73.7% (active) | 2% | 91% (active) | 96.6% (active) | -16% | 68% | 50.2% | 2% | 67% | 91.2% (active) | 3% | 91% (active) | 97.2% (active) | -1% | 86% (active) | 90.8% (active) |
